Test results reported in PubChem BioAssay (Tox21).
Inconclusive results are not listed. The source made the active and inactive calls. Unless noted, calls come from the whole dose curve; as a rule, active = well fitted curve in the direction sought with a large enough effect in the repeat runs; inconclusive = weak or mixed curves; inactive = no such curve, though single readings can be large; an effect the other way counts as inactive or inconclusive.

What was measured:
[1] = qHTS assay to identify small molecule agonists of the TGF-beta/Smad signaling pathway - cell viability counter screen (AID 1346829); settings: SBE-bla HEK293T viability, CellTiter-Glo luminescence, 5 h; series mostly up to 76.8 µM; note: top concentration of the series differs between compounds; nearly all actives have a fitted effect of over 45% in size
How it was run: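 In parallel with the Smad reporter read, viability of HEK 293T cells stably carrying SBE-bla is quantified by ATP luminescence following 5 hr compound treatment.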

[2] = qHTS assay to identify small molecule agonists of the TGF-beta/Smad signaling pathway (AID 1346859; active = well fitted activation curve with a large enough effect in the signal ratio in the repeat runs, not every such curve was filed as active; the % refers to the signal ratio); settings: SBE-bla HEK293T, TGF-beta/Smad beta-lactamase reporter, 5 h; series mostly up to 76.8 µM
How it was run: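 Smad-responsive beta-lactamase reporter cells (HEK 293T) received compounds from DMSO stocks after overnight attachment, were incubated 5 hr, then treated 2 hr with FRET substrate before dual-emission fluorescence measurement (405 nm excitation).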

[3] = Human pregnane X receptor (PXR) small molecule agonists, qHTS cell viability counter screen (AID 1346977); settings: PXR-Luc HepG2 viability, CellTiter-Fluor, 24 h; series mostly up to 92.4 µM; note: nearly all actives have a fitted effect of over 50% in size
How it was run: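 Measures live-cell protease fluorescence (CellTiter-Fluor) in PXR-Luc HepG2 cells treated 24hr with compounds at 37C. Cells had 5hr to attach before pin transfer of DMSO solutions.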

[4] = Caspase-3/7 induction in HepG2 cells by small molecules, qHTS assay (AID 1346978); settings: HepG2 caspase-3/7 activation, Caspase-Glo luminescence, 17 h; series mostly up to 92.4 µM; note: nearly all actives have a fitted effect of over 15% in size
How it was run: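 Wild-type HepG2 cells (2,000/well) were settled 5 h at 37 C, 5% CO2, then exposed to compounds in DMSO for 17 h. Caspase-3/7 activity was read by luminescence 30 min after adding Caspase-Glo 3/7 reagent at room temperature.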

[5] = Caspase-3/7 induction in CHO-K1 cells by small molecules, qHTS cell viability counter screen (AID 1346979); settings: CellTiter-Fluor fluorescence, 17 h; series mostly up to 92.4 µM; note: nearly all actives have a fitted effect of over 35% in size
How it was run: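 In the same wells as the caspase read, viability of compound-treated wild-type CHO-K1 cells was assessed using CellTiter-Fluor, added after 16hr at 37C and measured by fluorescence following 1hr further incubation.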

[6] = Caspase-3/7 induction in CHO-K1 cells by small molecules, qHTS assay (AID 1346980); settings: CHO-K1 caspase-3/7 induction, Caspase-Glo luminescence, 17 h; series mostly up to 92.4 µM; note: nearly all actives have a fitted effect of over 15% in size
How it was run: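 Wild-type cells were seeded at 1,500 per well and settled 5 hr at 37 C, 5% CO2, then exposed to DMSO-dissolved compounds for 17 hr. Caspase-Glo 3/7 reagent was added, and luminescence was read after 30min at room temperature.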

[7] = Caspase-3/7 induction in HepG2 cells by small molecules, qHTS cell viability counter screen (AID 1346981); settings: CellTiter-Fluor fluorescence, 17 h; series mostly up to 92.4 µM; note: nearly all actives have a fitted effect of over 30% in size
How it was run: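 Treatment of HepG2 cells with DMSO-delivered compounds ran 16 hr at 37 C following a 5-hr pre-incubation of 2,000 cells/well. CellTiter-Fluor fluorescence, read after 1 hr, served as the viability measure in a qHTS format.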

[8] = biological target: Nuclear receptor subfamily 1 group I member 2 (Homo sapiens) (UniProt O75469); assay: Human pregnane X receptor (PXR) small molecule agonists, qHTS assay (AID 1346982); settings: PXR-Luc HepG2, CYP3A4 luciferase reporter, 24 h; series mostly up to 92.4 µM; note: nearly all actives have a fitted effect of over 35% in size
How it was run: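 Stable HepG2 line reporting PXR-mediated CYP3A4 expression via luciferase. Treatment: 24 hr with compounds in DMSO at 37 C. Detection: ONE-Glo luminescence.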

[9] = biological target: Thyrotropin-releasing hormone receptor (Homo sapiens) (UniProt P34981); assay: qHTS assay to identify small molecule antagonists of the thyrotropin-releasing hormone receptor (TRHR) signaling pathway (AID 1346877; active = well fitted inhibition curve with a large enough effect in the repeat runs, not every such curve was filed as active); settings: TRHR-HEK293, TRH-induced calcium fluorescence, antagonist mode; series mostly up to 51.3 µM
How it was run: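 Overnight-plated (18 h, 37 °C) HEK293 cells expressing TRHR were dye-loaded 2 h, treated with compound, then stimulated with TRH at 1 nM final. Fluorescence intensity was captured every second for 3 min.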

[10] = biological target: Thyrotropin-releasing hormone receptor (Homo sapiens) (UniProt P34981); assay: qHTS assay to identify small molecule agonists of the thyrotropin-releasing hormone receptor (TRHR) signaling pathway (AID 1346891; calls by dose curve;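 note: HEK293 cells expressing TRHR with calcium dye readout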); settings: TRHR-HEK293 calcium fluorescence, agonist mode; series mostly up to 57.6 µM
How it was run: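 Agonist-mode calcium mobilisation screen: TRHR-transfected HEK293 cells cultured overnight (18 h), dye-loaded for 2 h at 37 °C, exposed to compounds, and monitored by fluorescence for 3 min.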

Measured: Potency

Nuclear receptor subfamily 1 group I member 2 (Homo sapiens), sequence (O75469 whole entry, looked up): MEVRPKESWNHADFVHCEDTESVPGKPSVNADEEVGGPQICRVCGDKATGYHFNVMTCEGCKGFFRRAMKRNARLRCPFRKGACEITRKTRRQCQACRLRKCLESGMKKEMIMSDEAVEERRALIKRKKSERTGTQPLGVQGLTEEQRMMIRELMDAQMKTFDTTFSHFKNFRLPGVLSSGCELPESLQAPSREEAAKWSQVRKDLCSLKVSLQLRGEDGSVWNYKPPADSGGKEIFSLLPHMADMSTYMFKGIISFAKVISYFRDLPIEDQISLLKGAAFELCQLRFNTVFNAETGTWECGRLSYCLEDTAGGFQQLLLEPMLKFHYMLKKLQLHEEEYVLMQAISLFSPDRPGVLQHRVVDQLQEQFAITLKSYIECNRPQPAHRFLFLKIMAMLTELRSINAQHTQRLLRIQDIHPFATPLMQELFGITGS
Thyrotropin-releasing hormone receptor (Homo sapiens), sequence (P34981 whole entry, looked up): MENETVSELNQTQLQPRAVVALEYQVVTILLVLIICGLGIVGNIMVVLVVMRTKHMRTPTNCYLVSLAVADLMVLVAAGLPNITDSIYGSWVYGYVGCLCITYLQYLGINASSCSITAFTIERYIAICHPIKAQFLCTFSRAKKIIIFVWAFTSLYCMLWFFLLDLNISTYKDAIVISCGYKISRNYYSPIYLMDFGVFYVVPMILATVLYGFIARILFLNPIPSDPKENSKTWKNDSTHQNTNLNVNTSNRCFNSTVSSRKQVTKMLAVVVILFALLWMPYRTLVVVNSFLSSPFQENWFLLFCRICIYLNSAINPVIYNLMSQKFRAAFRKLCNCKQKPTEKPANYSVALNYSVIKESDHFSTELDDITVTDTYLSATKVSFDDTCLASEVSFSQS

Cc1nc(C)nc(N2C[C@@H](C)N(c3ccnc([C@@H](C)O)n3)[C@@H](C)C2)n1
not listed: [9] | [10]
inactive: all other assays above

CC(C)COC(=O)COc1ccc(Cl)cc1Cl
not listed: [3] | [4]
inactive: all other assays above

C=C[C@@H](C)CCC=C(C)C
not listed: [9]
inactive: all other assays above

CCCCCC(=O)OCC
not listed: [9]
inactive: all other assays above

OC(CCN1CCCCC1)(c1ccccc1)c1ccccc1
not listed: [3] | [4] | [9]
inactive: all other assays above

CCCCCC1Nc2cc(C(F)(F)F)c(S(N)(=O)=O)cc2S(=O)(=O)N1 (stereo not given)
not listed: [4] | [5] | [9]
inactive: all other assays above

O=C(O)CCNC(=O)c1ccccc1
not listed: [4] | [9]
inactive: all other assays above

NC(=O)C1(N2CCCCC2)CCN(CCCC(=O)c2ccc(F)cc2)CC1
not listed: [5] | [9] | [10]
inactive: all other assays above

Cc1cccc(Nc2ccncc2S(=O)(=O)NC(=O)NC(C)C)c1
inactive: [1] | [2] | [4] | [6] | [7]

Nc1ccc(S(=O)(=O)Nc2ccccn2)cc1
not listed: [9] | [10]
inactive: all other assays above

CCCC(C)CC (stereo not given)
not listed: [4] | [9] | [10]
inactive: all other assays above

CCCCC(C)C(=O)O (stereo not given)
not listed: [7] | [9] | [10]
inactive: all other assays above

CN[C@@H]1[C@H](O)[C@H](NC)[C@H]2O[C@@]3(O)C(=O)C[C@@H](C)O[C@H]3O[C@@H]2[C@H]1O
not listed: [4] | [9] | [10]
inactive: all other assays above

C[N+](C)(C)CC(O)CCl (stereo not given)
not listed: [9] | [10]
inactive: all other assays above
